Activity calls are given as the source filed them. Rule for the calls: active = hit-call score of the fitted dose curve at least 0.9, where 1 is the maximum; inactive = score below 0.9.
Assay: APR_HepG2_MitoMembPot_72hr: Apredica 72-hour HepG2 Assay for Mitochondrial Membrane Potential (AID 2282917)
Details: imaging, actives raise or lower the signal
Method: APR_HepG2_72hr is a cell-based, multiplexed-readout assay that uses HepG2, a human liver cell line, with measurements taken at 72 hours after chemical dosing in a 384-well plate.APR_HepG2_MitoMembPot_72hr is one of 10 assay component(s) measured or calculated from the APR_HepG2_72hr assay. It is designed to make measurements of dye binding, a form of membrane potential reporter, as detected with fluorescence intensity signals by HCS Fluorescent Imaging technology.Data from the assay component APR_HepG2_MitoMembPot_72hr was analyzed into 1 assay endpoint. This assay endpoint, APR_HepG2_MitoMembPot_72hr, was analyzed with bidirectional fitting relative to DMSO as the negative control and baseline of activity. Using a type of membrane potential reporter, gain or loss-of-signal activity can be used to understand changes in the signaling. Furthermore, this assay endpoint can be referred to as a primary readout, because this assay has produced multiple assay endpoints where this one serves a signaling function. To generalize the intended target to other relatable targets, this assay endpoint is annotated to the cell morphology intended target family, where the subfamily is organelle conformation.
Cells were treated with dimethyl sulfoxide (DMSO) as a solvent control at a final concentration of 0.5% v/v or with compounds in DMSO with a resulting final DMSO concentration of 0.5% v/v. Compound treatment was done at concentrations of 0.39, 0.78, 1.56, 3.12, 6.24, 12.5, 25, 50, 100, and 200 uM in duplicate on each plate. Cells were treated with compounds for 1, 24, or 72 hr. Carbonyl […] m-chloro-phenylhydrazone (CCCP) and taxol were used as positive controls for mitochondrial function and cytoskeletal stability, respectively; DMSO served as the negative control for this experiment. Cells were fixed by the direct addition of 50 uL formaldehyde in Hank's Balanced Salt Solution (HBSS) to a final concentration of 3.7%. After incubation in the fixation medium for 30 min at room temperature (293-298 K), cells were rinsed twice with HBSS and treated with cell permeabilization buffer (16 uL of 0.5% Triton X-100) for 10 min at room temperature (293-298 K) before labeling. For mitochondrial membrane potential and mitochondrial measurements, pre-fixed cells were incubated with 50 uL of MitoTracker Red CMXRos (Invitrogen) at a concentration of 250 nM for 30 min before fixation. In the remaining cases, post-fixed cells were labeled by incubation with a multiplexed mixture of primary antibodies in HBSS for 60 min at room temperature (293-298 K) to detect immunoreactivity of c-Jun (1:500), phospho-histone H3 (1:100), phospho-histone H2A.x (1:200), p53 (1:400), alpha-tubulin (1:200) and Hoechst 33342 (2 ug/mL). Cells were labeled for multiplexed imaging on two separate plates: a) Hoechst 33342, MitoTracker Red, phospho-histone H3, and alpha-tubulin, and b) Hoechst 33342, phospho-histone H2A.x, and c-Jun. A final rinse with HBSS (50 uL) was performed before analysis. The primary and secondary antibodies for the proteins were phospho-histone H3 (rabbit anti-phospho-histone H3 and FITC-donkey anti-rabbit IgG), phospho-histone H2A.x (mouse anti-phospho-histone H2A.x and FITC-donkey anti-mouse IgG), c-Jun (rabbit anti-phospho-c-Jun and Cy3-donkey anti-rabbit IgG), p53 (sheep anti-p53 and Cy5-donkey anti-sheep IgG), alpha-tubulin (mouse anti-alpha-tubulin and Cy5-donkey anti-mouse IgG). These antibodies are available as the CellCiphr HepG2 assay kit (Millipore).Digital images of each well were captured using a Cellomics ArrayScan VTI (Thermo Scientific Cellomics) (0.8 NA objective, 0.63x optical coupler, and XF-93 filter set) at 20x magnification. The images were acquired using the autofocus feature of the ArrayScan instrument, which entails the following steps. First, the camera focuses on channel 1 (Hoechst 33342), where nuclei are identified. Second, a Z offset of 1 um is used for capturing mitochondria (MitoTracker Red). […]
With `CN(C)C(=S)S` the outcome was “inactive”. For `Oc1c(Cl)cc(Cl)cc1Cl`, the outcome was “inactive”. With `Clc1cccc(Cl)c1` the outcome was “inactive”. For `Clc1cccc(Cl)c1Cl`, the outcome was “inactive”. With `N#Cc1cccnc1` the outcome was “inactive”. In the case of `Cc1cc(C)cc(C)c1`, the outcome is reported as “inactive”. In the case of `OCCN(CCO)CCO`, the outcome is reported as “inactive”. In the case of `CC(C)(C)c1ccccc1O`, the outcome is reported as “inactive”. With `CCCCCCCCCCCCc1cccc(S(=O)(=O)O)c1` the outcome was “inactive”. With `CC(C)O.CC(C)O.OCCN(CCO)CCO.OCCN(CCO)CCO.[Ti]` the outcome was “inactive”. In the case of `O=C(O)C1(c2ccc3c(c2)OC[C@H](Cc2ccc(-c4ccccc4)cc2)[C@H]3O)CCCC1`, the outcome is reported as “inactive”. In the case of `Oc1cc(Cl)c(Cl)cc1Cl`, the outcome is reported as “inactive”. For `O=C(N[C@H]1CN2CCC1CC2)c1ccc2c(c1)OCCO2`, the outcome was “inactive”.

From PubChem BioAssay (EPA / NIEHS)
